Where “and” joins values, the source holds several entries; their conditions need not be identical. Equal values may be shown once.
Test system: H9c2
Test: cardiomyocyte survival under oxidative or metabolic stress – cell-based, panel, H9c2 and HL-1, ATP luminescence, set 2, SAR follow-up (AID 651871);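 also: cells exposed to stressor for 2 h before ATP readout; reference of the scale not given here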
Conditions: H9c2/HL-1 cardiomyocytes, 2-deoxyglucose stress, with 2-deoxyglucose; run 12, at 79 µM (top of the series)

| Compound | activity (protection/inhibition) |
| --- | --- |
| CCOC(=O)c1cccc(NC(=O)CNC(=O)c2cc(-c3cc(OC)c(OC)c(OC)c3)nc3ccccc23)c1 | 86.3% |
| COc1ccc2nc(-c3cc(OC)c(OC)c(OC)c3)cc(C(=O)NCC(=O)Nc3ccc(C(C)=O)cc3)c2c1 | 79.9% |
| COc1ccc2c(c1OC)C(=O)N1c3ccccc3C(=O)N(Cc3cccc(Cl)c3Cl)C21 (stereo not drawn) | 79.7% and 81.4% and -3.37% |

Source: PubChem BioAssay AID651871 (Sanford-Burnham Center for Chemical Genomics, 2012)
